# Measurements reported in PubChem BioAssay (NCI).
# The panel holds about 83,000 compounds, 20% with a hit somewhere; the sample as a whole holds those more often.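 Values shown are percent growth following 48 h exposure of cells in 96-well plates to a single concentration of compound; below 10 was considered active.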 Activity calls are given as the source filed them.
# Test system: MDA-MB-468 breast
# Assay: NCI-60 one-dose screen, 48 h (100 = growth as untreated, 0 = no growth, -100 = all killed)
# Conditions: 10 µM unless noted
row,Compound,growth
1,N#CC(C#N)=C1NC(c2ccccc2)=C(c2ccccc2)C(c2ccccc2Cl)=C1C#N,129% (inactive)
2,CC(C)C(C)C(N)C(=O)O (stereo not drawn),107% (inactive)
3,O=C(Oc1cccc2ccccc12)c1ccccc1C(=O)c1ccccc1,103% (inactive)
4,CCCS(=O)(=O)Nc1ccc(F)c(C(=O)c2c[nH]c3ncc(-c4ccc(Cl)cc4)cc23)c1F,39.3% (inactive)
5,CCCCC(CCc1ccccn1)C(=O)c1ccccc1 (stereo not drawn),109% (inactive)
6,CCN(CC)c1ccc(-c2cc(-c3cc(OC)c(OC)c(OC)c3)nc(N3CCOCC3)c2C#N)cc1,32.9% (inactive)
7,COc1ccc(C2=Nc3c(N)nc(N)nc3NC(c3cccc(Nc4ccnc5cc(C(F)(F)F)ccc45)c3)C2)cc1 (stereo not drawn),46.1% (inactive)
8,COC(=O)[C@]12CC[C@@H](C)[C@H](C)[C@@H]1C1=CC[C@@H]3[C@@]4(C)C[C@@H](OC(C)=O)[C@H](O)[C@@](C)(CO)[C@@H]4[C@H](O)C[C@@]3(C)[C@]1(C)CC2,-90.6% (active)
9,COc1ccc(-c2n[nH]nc2-c2csc3ccccc23)cc1OC,21.1% (inactive)
10,O=C(Nc1ccccc1C(=O)N/N=C(\c1ccccc1)c1ccccn1)c1ccccc1,-19.4% (active)
11,COc1ccc(/C(=N/O)c2cc(OC)c(OC)c(OC)c2)c(OC)c1N,27.8% (inactive)
12,COc1ccc([C@H]2[C@H](C(=O)Nc3cccnc3)c3ccccc3C(=O)N2c2ccccc2)cc1,97.7% (inactive)
13,CCCCCCCCOc1ccc(/C=N/Nc2cc(C)nc3ccc(Br)cc23)cc1,90% (inactive)
14,N#Cc1cnn(-c2nc3c(Cl)cccc3s2)c1N,85.3% (inactive)
15,COc1cc(-c2ccc(-c3ccc(C(=N)N)nc3)s2)cc(OC)c1OC,22.4% (inactive)
16,O=C1C(=O)c2ccc(Br)cc2-c2cc(Br)ccc21,0.713% (active)
17,CCCCOc1nc2ccc(C)cc2cc1/C=C/C(=O)/C=C/c1ccc2c(c1)OCO2,95.9% (inactive)
18,Cc1ccc(C)c(COc2cc(NC(=O)c3ccc4c(c3)OCO4)ccc2N(C)S(C)(=O)=O)c1,-29.6% (active)
19,Clc1cc(Cl)cc(Nc2ccc3cc(OCCCN4CCOCC4)ccc3n2)c1,40.9% (inactive)
20,C[C@@]1(C(=O)Nc2ccc(F)nc2)CCCN1c1nc(Nc2cc(C3CC3)[nH]n2)c2cccn2n1,13.1% (inactive)
21,CC(=O)O[C@@H]1C(=O)N(c2cnccn2)[C@H]1c1ccccc1[N+](=O)[O-],-4.17% (active)
22,COc1cc2c(cc1OC)C(C)N(S(N)(=O)=O)CC2 (stereo not drawn),99.6% (inactive)
23,CC(C)(C)c1cc(C[P+](c2ccccc2)(c2ccccc2)c2ccccc2)cc(C(C)(C)C)c1O,-2.61% (active)
24,CC(C)(C)c1ccc(OC(=O)Nc2ccccc2)cc1,112% (inactive)
25,Nc1nc(N)c2c(n1)NC(c1cccc(Nc3ccnc4cc(C(F)(F)F)ccc34)c1)CC(c1ccc(Cl)cc1)=N2 (stereo not drawn),21.5% (inactive)
26,N#Cc1c(-c2ccccc2)nc2c(c(-c3ccccc3)nn2-c2ccccc2)c1-c1ccc(N2CCCCC2)cc1,93.7% (inactive)
27,CCN(CC)CC(=O)N(CC)c1ccc(C)c(Cl)c1,95.6% (inactive)
28,CN(C)CCCNc1c2ccc(Cl)cc2nc2c1oc1ccc(Cl)cc12,36.4% (inactive)
